Out of some 330,000 compounds screened, about 1,400 (0.42%) were called active.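 How the source made its calls: active means inhibition above its plate's threshold, mean inhibition of all tested compounds on the plate plus 3 SD (cut at about 37% in these data); inactive means the rest.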 The full list was thinned out, with actives kept by preference.

In general, inhibition refers to the relative decrease from the control value, in per cent.

For this assay, the target named is Orexin/Hypocretin receptor type 1 (Homo sapiens) (UniProt O43613). The assay is described as follows: OX1R (HCRTR1) antagonists, primary screen, fluorescence, CHO/OX1R cells, Fluo-8 calcium, orexin A (AID 434989).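 Further: 0% = orexin A challenge wells and 100% = SB-334867-A antagonist wells.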 The note with it: Fluo-8 calcium fluorescence, at 5 µM, stronger effect = higher value.
Chain of Orexin/Hypocretin receptor type 1 (Homo sapiens) (O43613 whole entry, looked up): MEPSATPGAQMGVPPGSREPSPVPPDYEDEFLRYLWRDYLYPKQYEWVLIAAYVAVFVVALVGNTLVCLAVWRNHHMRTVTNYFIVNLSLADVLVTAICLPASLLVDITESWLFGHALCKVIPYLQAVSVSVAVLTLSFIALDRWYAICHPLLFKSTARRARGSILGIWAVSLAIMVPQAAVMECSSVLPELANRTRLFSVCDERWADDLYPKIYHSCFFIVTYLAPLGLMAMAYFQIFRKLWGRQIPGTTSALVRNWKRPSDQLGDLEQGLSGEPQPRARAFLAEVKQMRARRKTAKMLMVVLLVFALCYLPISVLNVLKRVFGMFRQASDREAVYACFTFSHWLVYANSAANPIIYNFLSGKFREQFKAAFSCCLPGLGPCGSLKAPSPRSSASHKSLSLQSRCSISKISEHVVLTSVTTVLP
With `COc1ccc(Nc2oc(-c3ccccc3Cl)nc2C#N)cc1`, the inhibition is -16.2% (inactive).

As to `C=CCOc1cccc(C2C(C(=O)c3ccc(C)o3)=C(O)C(=O)N2CCCn2ccnc2)c1` (configuration not stated), the inhibition was -1.44% (inactive).

In the case of `O=C(COC(=O)COc1cccc(F)c1)NCC1CCCCC1`, the inhibition was -16.8% (inactive).

In the case of `Cc1nn(C)cc1N1C(=O)c2cccc3c(N)ccc(c23)C1=O`, the inhibition is 38.4% (active).

`CC[C@]12c3[nH]c4ccc(Cl)cc4c3CCN1C(=O)[C@@H](CC(=O)NCCCOC)C[C@@H]2C(=O)N1CCN(C(=O)C2CC2)CC1`: the inhibition is -13.7% (inactive).

Take `CCC(C(=O)Nc1ccc(C(C)C)cc1)c1ccccc1` (configuration not stated): the inhibition was 62.9% (active).

With `COC(=O)[C@]1(Cc2ccccc2)N[C@H](CN(C)S(=O)(=O)c2ccc(OC(F)(F)F)cc2)[C@@H]2C(=O)N(C)C(=O)[C@@H]21`, the inhibition is -30.2% (inactive).

As to `O=C(CCNC(=O)c1ccccc1)Nc1nc2ccccc2s1`, the inhibition is -8.05% (inactive).

In the case of `COc1ccccc1NC(=O)COC(=O)CNC(=O)C1CCCCC1`, the inhibition was -0.83% (inactive).

As for `O=C1C=CN2CCCC2CC1` (configuration not stated), the inhibition was -11.6% (inactive).

As to `COc1ccc(/C=N/NC(=O)c2ccc3c(c2)OCCO3)c(OC)c1`, the inhibition is -14.1% (inactive).

Consider `Cc1c(C(=O)Nc2cccc(S(=O)(=O)N3CCOCC3)c2)oc2ccccc12`, for which the inhibition was -3.24% (inactive).

As for `COC(=O)c1cccc(NC(=O)c2cccc(N3C(=O)CCC3=O)c2)c1`, the inhibition is 13.2% (inactive).

As for `CC(=O)N(O)CCCCCNC(=O)CCC(=O)N(O)CCCCCNC(=O)CCC(=O)N(O)CCCCCNC(=O)CCC(=O)O`, the inhibition was -5.54% (inactive).

For `O=C(N/N=C/c1sc(N2CCCCC2)nc1-c1cccs1)c1cccnc1`, the inhibition is 44.9% (active).

For `O=C(NC(Cc1ccccc1)C(=O)N1CCCC(C(F)(F)F)C1)c1ccccc1` (configuration not stated), the inhibition was -34.6% (inactive).

On to `COc1ccc(NC(=O)/C(Cl)=C(/Cl)S(=O)Cc2ccc(C)cc2)cn1` (configuration not stated), for which the inhibition is 47.5% (active).

For the compound `CC(C)(C)NS(=O)(=O)NC(=O)C1=C(N2CCCC2)COC1=O`, the inhibition is -2.12% (inactive).

As to `COc1ccc2[nH]c3c(c2c1)CCN1C(=O)C(CC(=O)NCCCN(C)C)C[C@H](C(=O)N2CCOCC2)[C@@]31CCC1CCCC1` (some centres not stated), the inhibition was -21.8% (inactive).

For the compound `Cc1cccc(OCC(=O)OCC(=O)Nc2ccc(Cl)cn2)c1`, the inhibition is -10.8% (inactive).

With `COc1ccc(-c2nc3cc(C)ccn3c2NC2CCCCC2)cc1SC1CCCCC1`, the inhibition is 25.4% (inactive).

For `O=C(C[C@H]1C/C=C\C[C@@H](NC(=O)OCC2c3ccccc3-c3ccccc32)C(=O)O[C@@H](c2ccccc2)CNC1=O)N[C@H](CO)Cc1ccccc1`, the inhibition was -18.2% (inactive).
